# Test system: PPARg:RXRa (NR concentration 180 nM, RXRa partner concentration 90 nM)
# Assay: PBM binding z-score (relative to random genomic background probes); higher = stronger binding; sequences stand for … in GC…GCGATTGACAGCGTAGAATGAAGG
# How it was run: (§1)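 For binding z-scores, the reference was random background probes on custom Agilent 4×180K protein-binding microarrays. These arrays were incubated 1 h with ligand-free nuclear receptor dimers in PBS pH 7.4, 2% milk, 0.02% Triton X-100, 1 mM DTT, 0.2 mg/mL BSA and 0.4 mg/ml salmon testes DNA. Fluorescence was scanned after antibody detection of each partner (one per run) and regression-normalized.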
row,Sequence,PBM binding z-score
1,TAGCCTAGGTCATGGGGGCCAGTATAGTGTCGGC,4.04
2,ATCTCTAGGTAAAAGTTCAGGGAATCCCGAGGAT,8.19
3,CTCGAAAGGTCGTGCTCAGGTGTGTATACCAAAC,2.43
4,ACTTACGGGTCGACGAGGTTATAGCACGCGTATA,1.52
5,AGTCAAAGTTCTCTAGGTAACGTAAGATTCAGCT,0.831
6,AGAATGCGGTTATACGTAGATCAGGGAAGAAAGT,0.152
7,AGAATGAGGTTCAGATCAGGGAAACAGAATACAT,0.585
8,CCTACTGGGCCATCAGGTCACTGATATCAACGTT,3.22
9,CGTCCAAGGTCAGCAGGTTAGTGAAAGCGACGTG,2.77
10,CGTCCAAGGTGAATGCTAGGTCAGTGAAAGCATT,0.352
11,TGAATGAGGTTATAAGATCAGGGTACGTTGCAAA,1.53
12,TCTGCTAGCTCAACGATGGTCAGCTAATCTGCTA,-0.32
13,TCTTGTAGATCAAGCGGGTTAAGAAAGCCTGAGT,-0.599
14,ATATGTAGGTTATTGGGTCATTCAGTTTGCGCAT,8.04
15,ATCTCTAGGTAACCAGTTCAGTGAAAGAGAGGAC,1.06
16,TCTTGTAGACCAAGCAGGTTAAGAAAGCCTGAGT,-0.307
17,CCTACTGGGCCATTCAGAGCTCATTGATCATATG,0.223
18,AGAATGAGGTTATTAAGATCAAGGAATTGCGGTC,1.82

# Test system: PPARg:RXRa 270nM:90nM, anti-RXR (NR concentration 270 nM, RXRa partner concentration 90 nM)
# Assay: as above
# How it was run: as §1
row,Sequence,PBM binding z-score
1,CAAACTAGGACAAGAGGTCAAAGTCCGCTTCCCG,6.56
2,GGAACAAGGGCAAAGTTGATAGCATCTGTCGACG,6.3
3,ACTTACGGGTCAAAGAGGTTATAGCACGCGTATA,5.31
4,CCGACTGGGGCATAAGGTTACCAGAAGCCAGCCC,3.48
5,ACTATTAGTTGAGACGAGAGCAACCGATAGGTTG,-0.133
6,TCGAGTAGGTTAGTCAGGGCATTCAGCCAACATA,0.99
7,TCGAGTAGGTGAGGGGCATTCAGAATGGCGTCGA,3.31
8,ATATGTAGGTTAAGGTTCATTCAGGTTGGTTCGC,9.42
9,AGAATGAGGTTATTCGTAGATCAGGGAAGAAAGT,1.83
10,GCGACTGGGGCACAGCAGGTTACCATAAGGTTGG,1.45
11,GGAACGCGGGCATTCGAGTTGATAGCATGGCGAT,-0.711
12,CCTACTGGGCTACGAAAGGTCATTGATTCAGTGA,4.36
13,ACTTACCGGTCAACGAGGTTATAGCACGCGTATA,1.2
14,CTCGAAAGGTCGTGCTCAGGTGAGGATACCAAAC,4.04
15,GCTATGAGTTGAAAGGGCAACCGAATGATTCTCG,3.86
16,ATTTGTAGGTTAAGGGTCATTCAGGTTGGTTCGC,9.95
17,TATTGTAGATCAAGCAGGTTAAGAAAGCCTGAGT,0.334
18,CGTCATAGTTCAACTAAGGTAACGTAAAGCACGC,2.25
19,TGTCAAAGTTCAAAGGTAACCTAAGTATCCACAC,7.74
20,CGTCCATGGTCAGAGAGGTCAGTGAATGCCGAGT,0.981

row,Sequence,PBM binding z-score
1,ACTCGGAGGACAAAGGTCAGAGGTACGCCAGTGA,6.74
2,CTCGAAAGGTCGGTTTAGGTGAGTATACGGATAA,1.04
3,TAGCCTAGGTCATGGGGGCCAGTATAGTGTCGGC,4.26
4,ATCTCTAGGTAAAAGTTCAGGGAATCCCGAGGAT,7.53
5,CTCGAAAGGTCGTGCTCAGGTGTGTATACCAAAC,3.56
6,ACTTACGGGTCGACGAGGTTATAGCACGCGTATA,1.22
7,AGTCAAAGTTCTCTAGGTAACGTAAGATTCAGCT,1.19
8,AGAATGCGGTTATACGTAGATCAGGGAAGAAAGT,-0.304
9,AGAATGAGGTTCAGATCAGGGAAACAGAATACAT,-0.121
10,CCTACTGGGCCATCAGGTCACTGATATCAACGTT,3.98
11,CGTCCAAGGTCAGCAGGTTAGTGAAAGCGACGTG,3.33
12,CGTCCAAGGTGAATGCTAGGTCAGTGAAAGCATT,0.668
13,TGAATGAGGTTATAAGATCAGGGTACGTTGCAAA,1.96
14,TCTGCTAGCTCAACGATGGTCAGCTAATCTGCTA,0.116
15,TCTTGTAGATCAAGCGGGTTAAGAAAGCCTGAGT,1.1
16,ATATGTAGGTTATTGGGTCATTCAGTTTGCGCAT,6.41
17,ATCTCTAGGTAACCAGTTCAGTGAAAGAGAGGAC,1.24
18,TCTTGTAGACCAAGCAGGTTAAGAAAGCCTGAGT,1.12
19,CCTACTGGGCCATTCAGAGCTCATTGATCATATG,0.0807
20,AGAATGAGGTTATTAAGATCAAGGAATTGCGGTC,2.2

# Test system: PPARg:RXRa 30nM:10nM, anti-RXR (NR concentration 30 nM, RXRa partner concentration 10 nM)
# Assay: as above
# How it was run: as §1
row,Sequence,PBM binding z-score
1,CAAACTAGGACAAGAGGTCAAAGTCCGCTTCCCG,4.76
2,GGAACAAGGGCAAAGTTGATAGCATCTGTCGACG,5.66
3,ACTTACGGGTCAAAGAGGTTATAGCACGCGTATA,2.31
4,CCGACTGGGGCATAAGGTTACCAGAAGCCAGCCC,1.75
5,ACTATTAGTTGAGACGAGAGCAACCGATAGGTTG,0.37
6,TCGAGTAGGTTAGTCAGGGCATTCAGCCAACATA,1.13
7,TCGAGTAGGTGAGGGGCATTCAGAATGGCGTCGA,1.98
8,ATATGTAGGTTAAGGTTCATTCAGGTTGGTTCGC,8.81
9,AGAATGAGGTTATTCGTAGATCAGGGAAGAAAGT,0.552
10,GCGACTGGGGCACAGCAGGTTACCATAAGGTTGG,-0.344
11,GGAACGCGGGCATTCGAGTTGATAGCATGGCGAT,-0.908
12,CCTACTGGGCTACGAAAGGTCATTGATTCAGTGA,2.08
13,ACTTACCGGTCAACGAGGTTATAGCACGCGTATA,0.21
14,CTCGAAAGGTCGTGCTCAGGTGAGGATACCAAAC,0.853
15,GCTATGAGTTGAAAGGGCAACCGAATGATTCTCG,1.58
16,ATTTGTAGGTTAAGGGTCATTCAGGTTGGTTCGC,11.8
17,TATTGTAGATCAAGCAGGTTAAGAAAGCCTGAGT,0.0668
18,CGTCATAGTTCAACTAAGGTAACGTAAAGCACGC,0.562
19,TGTCAAAGTTCAAAGGTAACCTAAGTATCCACAC,5.57
20,CGTCCATGGTCAGAGAGGTCAGTGAATGCCGAGT,-0.535

row,Sequence,PBM binding z-score
1,ACTCGGAGGACAAAGGTCAGAGGTACGCCAGTGA,4.88
2,CTCGAAAGGTCGGTTTAGGTGAGTATACGGATAA,-0.0408
3,TAGCCTAGGTCATGGGGGCCAGTATAGTGTCGGC,1.09
4,ATCTCTAGGTAAAAGTTCAGGGAATCCCGAGGAT,7.81
5,CTCGAAAGGTCGTGCTCAGGTGTGTATACCAAAC,1.06
6,ACTTACGGGTCGACGAGGTTATAGCACGCGTATA,0.608
7,AGTCAAAGTTCTCTAGGTAACGTAAGATTCAGCT,0.092
8,AGAATGCGGTTATACGTAGATCAGGGAAGAAAGT,-0.0964
9,AGAATGAGGTTCAGATCAGGGAAACAGAATACAT,0.313
10,CCTACTGGGCCATCAGGTCACTGATATCAACGTT,1.37
11,CGTCCAAGGTCAGCAGGTTAGTGAAAGCGACGTG,0.363
12,CGTCCAAGGTGAATGCTAGGTCAGTGAAAGCATT,-0.499
13,TGAATGAGGTTATAAGATCAGGGTACGTTGCAAA,0.789
14,TCTGCTAGCTCAACGATGGTCAGCTAATCTGCTA,1.25
15,TCTTGTAGATCAAGCGGGTTAAGAAAGCCTGAGT,2.23
16,ATATGTAGGTTATTGGGTCATTCAGTTTGCGCAT,3.93
17,ATCTCTAGGTAACCAGTTCAGTGAAAGAGAGGAC,0.669
18,TCTTGTAGACCAAGCAGGTTAAGAAAGCCTGAGT,2.54
19,CCTACTGGGCCATTCAGAGCTCATTGATCATATG,-0.459
20,AGAATGAGGTTATTAAGATCAAGGAATTGCGGTC,0.602

# Source: the supplement of paper PMC6555819
